Data on 21 compounds can be found in PubChem BioAssay (EPA / NIEHS).

Test [1] is described as follows: ATG_PBREM_CIS: Attagene CIS-FACTORIAL HepG2 Assay for human Phenobarbital-responsive Enhancer Module (PBREM) (AID 2282955). The conditions noted are these: HepG2 PBREM cis-reporter, Attagene multiplexed transcription; actives raise or lower the signal. The method, boiled down: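 Readout: reporter mRNA, fluorescent RT-PCR fragments separated by capillary electrophoresis. System: HepG2 transiently transfected with cis-regulated reporter units. Exposure: 24 h. Analysis: bidirectional, DMSO baseline.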

Test [2] has as its target Paired box protein Pax-6 (Homo sapiens) (UniProt P26367). The test is described as follows: ATG_Pax6_CIS: Attagene CIS-FACTORIAL HepG2 Assay for human Paired Box 6 (PAX6) (AID 2282956). Particulars: HepG2 CIS-FACTORIAL PAX6 reporter transcription, RNA readout; actives raise or lower the signal. The method, boiled down:
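Values derive from bidirectional curve fitting of reporter mRNA signal relative to DMSO. HepG2 cells bearing transfected cis-regulated MRTUs were exposed for 24 h; transcripts were read by RT-PCR and capillary electrophoresis.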

A short description of test [3]: ATG_PXRE_CIS: Attagene CIS-FACTORIAL HepG2 Assay for human Pregnane X Receptor Element (PXRE) (AID 2282957). Particulars: HepG2 Attagene CIS-FACTORIAL PXRE reporter, mRNA; actives raise or lower the signal. The method, boiled down: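 Endogenous transcription factor activity in HepG2 was gauged through induction of reporter mRNA driven by a cis-regulating promoter element, sampled 24 h post-treatment. Activity was fitted in both directions against DMSO negative control.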

Test [4] in a line: ATG_PPRE_CIS: Attagene CIS-FACTORIAL HepG2 Assay for human Peroxisome Proliferator-activated Response Element (PPRE) (AID 2282958). Particulars: HepG2 PPRE cis-element reporter, Attagene transcription factor profiling; actives raise or lower the signal. Summed up:
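After human HepG2 hepatoma cells were transiently transfected with cis-promoter reporter constructs, they were exposed to test chemicals for 24 hours. Reporter RNA was then reverse-transcribed, PCR-amplified, FAM-labeled, HpaI-digested and quantified by capillary electrophoresis.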

The nature of test [5]: ATG_RORE_CIS: Attagene CIS-FACTORIAL HepG2 Assay for human RAR-related Orphan Receptor Element (RORE) (AID 2282959). The conditions noted are these: HepG2 Attagene cis-factorial RORE reporter, mRNA; actives raise or lower the signal. Summed up:
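Measured here: transcript induction of a cis-regulated reporter in HepG2 cells transiently transfected via FuGene 6. After 24 h, RNA was processed by RT-PCR and fluorescent capillary electrophoresis; DMSO defined baseline activity.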

The nature of test [6]: ATG_Sox_CIS: Attagene CIS-FACTORIAL HepG2 Assay for human SRY-box transcription factor (SOX) (AID 2282960). The conditions noted are these: HepG2 Attagene cis-factorial SOX reporter, mRNA; actives raise or lower the signal. Summed up:
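Using transiently transfected HepG2 cells, reporter transcription driven by cis elements was assessed 24 h after dosing. Signal was fluorescence of capillary-separated RT-PCR products, with DMSO defining baseline activity.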

For test [7], the target named is Transcription factor Sp1 (Homo sapiens) (UniProt P08047). The test is described as follows: ATG_Sp1_CIS: Attagene CIS-FACTORIAL HepG2 Assay for human Specificity Protein 1 (Sp1) (AID 2282961). Particulars: HepG2 Sp1 cis-reporter transcription, actives raise or lower the signal. Summed up: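 After transient transfection of HepG2 cells with cis-promoter reporter units and 24 h chemical treatment, reporter transcripts were quantified by RT-PCR and capillary electrophoresis fluorescence. Gain- and loss-of-signal fitted against DMSO.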
Sequence of Transcription factor Sp1 (Homo sapiens) (P08047 whole entry, looked up): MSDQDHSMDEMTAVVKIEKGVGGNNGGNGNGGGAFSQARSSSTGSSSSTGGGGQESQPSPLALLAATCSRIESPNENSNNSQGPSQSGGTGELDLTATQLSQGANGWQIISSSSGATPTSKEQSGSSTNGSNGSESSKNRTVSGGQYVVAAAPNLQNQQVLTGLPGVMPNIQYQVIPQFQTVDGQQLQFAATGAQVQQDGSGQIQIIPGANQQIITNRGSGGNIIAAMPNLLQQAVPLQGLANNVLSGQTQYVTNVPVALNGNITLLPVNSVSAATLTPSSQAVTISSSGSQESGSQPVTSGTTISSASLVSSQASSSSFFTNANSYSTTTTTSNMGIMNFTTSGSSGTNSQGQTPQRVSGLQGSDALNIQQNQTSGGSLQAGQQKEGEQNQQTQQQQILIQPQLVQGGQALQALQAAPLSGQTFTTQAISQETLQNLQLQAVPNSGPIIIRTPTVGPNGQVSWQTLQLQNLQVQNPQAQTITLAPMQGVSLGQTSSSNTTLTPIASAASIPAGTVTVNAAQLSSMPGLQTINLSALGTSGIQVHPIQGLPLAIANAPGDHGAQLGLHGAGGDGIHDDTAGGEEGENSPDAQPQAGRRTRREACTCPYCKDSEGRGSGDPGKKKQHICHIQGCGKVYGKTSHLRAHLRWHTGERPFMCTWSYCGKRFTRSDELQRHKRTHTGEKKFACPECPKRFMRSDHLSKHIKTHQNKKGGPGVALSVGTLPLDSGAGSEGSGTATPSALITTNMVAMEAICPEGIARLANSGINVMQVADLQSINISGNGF

A short description of test [8]: ATG_SREBP_CIS: Attagene CIS-FACTORIAL HepG2 Assay for human Sterol Regulatory Element Binding (SREBP) (AID 2282962). The conditions noted are these: HepG2 Attagene cis-factorial SREBP reporter, mRNA; actives raise or lower the signal. The method, boiled down:
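Values derive from bidirectional curve fitting with DMSO as baseline. The underlying measurement is reporter mRNA from cis-element-regulated units in transiently transfected HepG2, quantified by RT-PCR and capillary electrophoresis after 24 h exposure.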

Test [9] addresses Signal transducer and activator of transcription 3 (Homo sapiens) (UniProt P40763). The test is described as follows: ATG_STAT3_CIS: Attagene CIS-FACTORIAL HepG2 Assay for human Signal Transducer and Activator of Transcription 3 (STAT3) (AID 2282963). The conditions noted are these: HepG2, Attagene cis-factorial STAT3 reporter transcription; actives raise or lower the signal. The method, boiled down: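 Uses human liver HepG2 transiently carrying cis-regulated reporter transcription units. Following 24 h dosing, reporter mRNA induction was detected by RT-PCR and capillary electrophoresis, analysed bidirectionally versus DMSO.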

Test [10] in a line: ATG_TA_CIS: Attagene CIS-FACTORIAL HepG2 Assay for human TA Basal Promoter (AID 2282964). Particulars: HepG2 Attagene CIS-factorial TA basal promoter reporter; actives raise or lower the signal. The method, boiled down:
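HepG2 cells transiently transfected with multiple reporter units under cis promoter elements, reporting endogenous transcription factor activity; this endpoint tracks the TA basal promoter as background control. Reporter mRNA after 24 h dosing measured by RT-PCR/capillary electrophoresis; bidirectional fits versus DMSO.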

Where “and” joins values, the source holds several entries; their conditions need not be identical. Equal entries are not always repeated. Some compounds were tested as several samples or in several runs, with calls that do not always agree. Calls of active or inactive are those of the source. Rule for the calls: active = hit-call score of the fitted dose curve at least 0.9, where 1 is the maximum; inactive = score below 0.9.

Sequence of Paired box protein Pax-6 (Homo sapiens) (P26367 whole entry, looked up): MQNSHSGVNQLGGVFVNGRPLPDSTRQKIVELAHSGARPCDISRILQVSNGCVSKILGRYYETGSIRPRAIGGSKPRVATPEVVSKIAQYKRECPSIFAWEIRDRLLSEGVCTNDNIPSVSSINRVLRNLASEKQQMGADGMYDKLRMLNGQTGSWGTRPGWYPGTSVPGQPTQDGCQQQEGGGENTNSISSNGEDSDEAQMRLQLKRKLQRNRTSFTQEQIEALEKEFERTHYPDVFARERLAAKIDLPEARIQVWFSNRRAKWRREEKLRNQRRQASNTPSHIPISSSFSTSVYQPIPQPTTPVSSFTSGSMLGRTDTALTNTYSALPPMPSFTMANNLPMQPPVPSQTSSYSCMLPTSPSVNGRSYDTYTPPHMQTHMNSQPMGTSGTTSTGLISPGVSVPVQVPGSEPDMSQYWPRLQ
Sequence of Signal transducer and activator of transcription 3 (Homo sapiens) (P40763 whole entry, looked up): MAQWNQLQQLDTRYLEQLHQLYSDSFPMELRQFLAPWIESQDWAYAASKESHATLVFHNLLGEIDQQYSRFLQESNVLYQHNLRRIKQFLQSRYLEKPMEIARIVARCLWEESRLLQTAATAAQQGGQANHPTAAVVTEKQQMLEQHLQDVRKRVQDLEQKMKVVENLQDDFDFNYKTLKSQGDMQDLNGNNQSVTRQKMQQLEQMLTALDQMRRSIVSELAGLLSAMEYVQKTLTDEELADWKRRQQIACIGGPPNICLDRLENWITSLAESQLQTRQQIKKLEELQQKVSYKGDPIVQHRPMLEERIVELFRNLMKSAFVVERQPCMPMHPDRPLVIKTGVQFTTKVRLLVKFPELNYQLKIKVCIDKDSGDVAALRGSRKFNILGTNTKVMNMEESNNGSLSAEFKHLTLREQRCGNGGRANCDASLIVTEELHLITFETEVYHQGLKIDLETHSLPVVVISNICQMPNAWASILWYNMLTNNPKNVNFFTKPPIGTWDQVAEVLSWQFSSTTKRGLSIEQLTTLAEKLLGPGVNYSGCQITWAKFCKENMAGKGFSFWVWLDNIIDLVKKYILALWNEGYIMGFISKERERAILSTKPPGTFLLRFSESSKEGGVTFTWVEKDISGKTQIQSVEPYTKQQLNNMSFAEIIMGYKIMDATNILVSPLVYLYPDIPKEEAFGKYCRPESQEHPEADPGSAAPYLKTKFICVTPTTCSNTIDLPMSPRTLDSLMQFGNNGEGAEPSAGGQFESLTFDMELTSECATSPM

What is called AC50 is the midpoint of the concentration-response curve, whichever way the signal moves. Consider `C=CC(O)CCCCC` (configuration not stated), for which the result in test [1], in test [3], in [4], in test [5], in [7] and in test [8] was inactive. For the same compound, the outcome in test [9] and in test [10] was inactive. Also, the AC50 in [2] was 58.6 µM (active); in [6] it was 100 µM (active).

`O=C(c1ccc(OCCN2CCCCC2)cc1)c1c(-c2ccc(O)cc2)sc2cc(O)ccc12`: the outcome in test [1], in test [2], in test [3], in test [4], in test [5] and in [6] was inactive. Further, the compound was classed as inactive in test [7], in test [8], in test [9] and in [10]. Besides, the AC50 is 11.1 µM (active) [middle of 4 runs] in [2]; 2.79 µM (active) [middle of 4 runs] in test [3]; 11.1 µM (active) and 15.6 µM (active) in test [5]; 13 µM (active) and 18 µM (active) in [6]; 11.1 µM (active) and 16.7 µM (active) in test [7]; 6.38 µM (active) and 2.85 µM (active) and 2.92 µM (active) in [8]. Further, the AC50 in test [10] is 19.3 µM (active) and 8.31 µM (active).

In the case of `CCCCCCCCCCCCCC(=O)OCC`, the result in [1], in [2], in test [3], in test [4], in test [5] and in test [6] was inactive. For the same compound, the compound was classed as inactive in test [7], in test [8], in [9] and in test [10].

For `CCCCOCCOCCOCCO`, the result in [1], in [2], in [3], in test [4], in test [5] and in test [6] was inactive. Moreover, the outcome in [7], in test [8], in [9] and in [10] was inactive.

`CC(=O)C1=C(C)[C@@H]2C[C@@]3(C1)[C@H](C)CC[C@H]3C2(C)C`: the AC50 in test [1] was 161 µM (active); in test [3] it was 1.91 µM (active); in [7], 50.5 µM (active); in test [8], 71.8 µM (active); in test [9], 150 µM (active); in test [10] it was 159 µM (active). Further, the compound was called inactive in test [2], in test [4], in test [5] and in [6].

For the compound `CN(C)C(=O)Nc1ccccc1`, the outcome in test [1], in test [2], in [4], in test [5], in test [6] and in test [7] was inactive. Further, the compound was called inactive in test [8], in [9] and in [10]. The AC50 in [3] is 26.5 µM (active).

On to `CCCCCCCCCCO[C@@H]1O[C@H](CO)[C@@H](O)[C@H](O)[C@H]1O`, for which the outcome in [1], in test [2], in [3], in test [4], in [5] and in test [6] was inactive. Moreover, the result in [7], in test [8], in test [9] and in test [10] was inactive.

With `CCOC(=O)C(=O)OCC`, the result in test [1], in [2], in test [3], in [4], in [5] and in test [6] was inactive. Moreover, the result in test [7], in test [8], in [9] and in test [10] was inactive.

`NC(=O)c1c(Cl)cccc1Cl`: the outcome in test [1], in [2], in test [4], in test [5], in test [6] and in test [7] was inactive. For the same compound, the outcome in [8], in test [9] and in [10] was inactive. In addition, in [3], the AC50 is 0.104 µM (active).

As for `CCCCCCOc1ccc(O)cc1`, the outcome in test [1], in test [4], in [5], in test [6], in [7] and in test [8] was inactive. For the same compound, the outcome in test [9] was inactive. Besides, the results for the AC50 in [2], in [3] and in [10] were 33.4 µM (active), 5.85 µM (active) and 39.2 µM (active), respectively.

With `CC(=O)Oc1c(C)c(C)c2c(c1C)CC[C@@](C)(CCC[C@H](C)CCC[C@H](C)CCCC(C)C)O2`, the result in test [1], in test [2], in [3], in test [4], in test [5] and in [6] was inactive. The compound was classed as inactive in test [7], in [8], in [9] and in [10].

With `CC(=O)c1ccc(O)cc1`, the result in test [1], in [2], in test [4], in [5], in [6] and in test [7] was inactive. The call in test [8], in [9] and in test [10] was inactive. For the same compound, the AC50 in test [3] is 100 µM (active).

Turning to `CC(=O)c1ccc(C)cc1`, the result in test [1], in test [2], in test [3], in test [4], in test [5] and in test [6] was inactive. Besides, the outcome in test [7], in [8], in test [9] and in test [10] was inactive.

As for `CCCOC(=O)CC`, the result in test [1], in test [2], in [3], in [4], in test [5] and in [6] was inactive. Besides, the result in [7], in [8], in [9] and in test [10] was inactive.

For the compound `CC/C=C\CCOC(C)OCC` (configuration not stated), the outcome in [1], in test [2], in test [3], in [4], in test [5] and in test [6] was inactive. The compound was called inactive in [7], in test [8], in [9] and in test [10].

As to `C=CC(C)CCCC(C)(C)O` (configuration not stated), the result in test [1], in test [2], in test [3], in [4], in test [5] and in test [6] was inactive. In addition, the result in test [7], in test [8], in test [9] and in test [10] was inactive.

In the case of `CCCCC(CC)COCCO` (configuration not stated), the outcome in test [1], in test [2], in test [3], in [4], in test [5] and in test [6] was inactive. Also, the compound was classed as inactive in test [7], in test [8], in test [9] and in test [10].

For the compound `CC(=O)CC(C)(C)C1CCCCC1`, the outcome in [1], in test [2], in [4], in [5], in [6] and in [7] was inactive. Moreover, the result in [8], in test [9] and in test [10] was inactive. The AC50 in test [3] was 30.7 µM (active).

In the case of `CC(C)C(=O)OCC=Cc1ccccc1`, the result in test [1], in test [2], in [4], in test [5], in test [6] and in test [7] was inactive. Besides, the result in test [8], in [9] and in test [10] was inactive. The AC50 in [3] is 16.4 µM (active).

For the compound `CC(C)COC(=O)c1ccccc1`, the result in [1], in [2], in test [3], in test [4], in test [5] and in [6] was inactive. The outcome in test [7], in test [8], in test [9] and in [10] was inactive.

Take `CC(C)(C)c1ccc(S)cc1`: the outcome in test [1], in test [2], in test [4], in test [5], in [6] and in test [7] was inactive. Further, the outcome in test [8], in test [9] and in test [10] was inactive. Besides, the AC50 in test [3] was 6.36 µM (active).
